This is part of a sample that, as a whole, favours compounds with a hit. Of some 83,000 tested, about 20% had one in any assay.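 Note: values are percent growth. 100 is the growth of untreated cells, values between 100 and 0 indicate rising inhibition; between -100 and 0 indicates cell death.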 A number with no mark means an inactive call. Calls of active or inactive are those of the source. Rule for the calls: active = growth percent below 10; inactive = the rest.
Assays:
Test in all cases: NCI-60 one-dose screen, 48 h (100 = growth as untreated, 0 = no growth, -100 = all killed)
Details in all cases: 10 µM unless noted
DU-145 prostate = system: DU-145 prostate
K-562 leukemia = system: K-562 leukemia
MALME-3M melanoma = system: MALME-3M melanoma
MDA-MB-231 breast = system: MDA-MB-231 breast
RXF 393 renal = system: RXF 393 renal
SF-268 CNS = system: SF-268 CNS
SF-295 CNS = system: SF-295 CNS
SF-539 CNS = system: SF-539 CNS
UACC-257 melanoma = system: UACC-257 melanoma
M14 melanoma = system: M14 melanoma

Row | Compound | growth (DU-145 prostate) | growth (K-562 leukemia) | growth (MALME-3M melanoma) | growth (MDA-MB-231 breast) | growth (RXF 393 renal) | growth (SF-268 CNS) | growth (SF-295 CNS) | growth (SF-539 CNS) | growth (UACC-257 melanoma) | growth (M14 melanoma)
1 | O=S(=O)(Nc1ccc(-c2nc(-c3cccc(OCCN4CCOCC4)c3)c(-c3ccnc(Br)c3)[nH]2)cc1)c1ccccc1 | 59.5% | 3.42% (active) | 44% | 36.8% | -15.1% (active) | 41.3% | 2.79% (active) | 38.1% | 53.1% | 36.8%
2 | CN(C)CCCNc1nc2ccccc2c2c(=O)c3cc(F)ccc3sc12 | 26.2% | -27% (active) | 81.6% | -29.6% (active) | 48.4% | 52.5% | 78.2% | 27.3% | 84.9% | -64.1% (active)
3 | NCCNc1nc2ccccc2c2c(=O)c3cc(F)ccc3sc12 | 65.9% | 1.61% (active) | 96.2% | 33.7% | 77.8% | 66.9% | 102% | 82.7% | 103% | 77.4%
4 | CNc1ccc(Nc2cccc(C)c2)c2c1C(=O)c1ccccc1C2=O | 85% | 92.7% | 147% | 96.1% | 93.4% | 87.5% | 146% | 99% | 107% | 122%
5 | O=C(Nc1c2ccccc2nc2ccccc12)c1ccccc1CN1C(=O)c2ccccc2C1=O | 27.3% | 22.8% | 31.2% | 34.3% | 43.9% | 34.3% | 31.7% | 21.6% | 38.5% | 21%
6 | Nc1ccccc1-c1cc2c(c3c1[nH]c1ccccc13)CCCCC2 | 102% | 98% | 117% | 90.3% | 113% | 97.2% | 103% | 116% | 105% | 92.5%
7 | CCc1cccc2c3c(sc12)C(c1ccc(Cl)cc1)C(C#N)=C(N)O3 (stereo not given) | 19.3% | 6.13% (active) | 54.6% | 31.6% | -18.8% (active) | 54.1% | 2.87% (active) | -15.4% (active) | 80% | 5.36% (active)
8 | COC(=O)/C=C1\S/C(=N\Nc2ccc([N+](=O)[O-])cc2[N+](=O)[O-])N(C2CCCCC2)C1=O | 44.2% | 17.8% | 87.5% | 59.8% | 62% | 71% | 77.1% | 69.2% | 80.1% | 78.1%
9 | Cc1ccc(C(=O)NN2C(=O)CSC2c2cccc([N+](=O)[O-])c2)cn1 (stereo not given) | 107% | 98.9% | 111% | 96.6% | 82.8% | 104% | 99.4% | 106% | 75.8% | 96.4%
10 | C#Cc1cccc(NC(=O)c2ccc(NC(=O)C=C)cc2)c1 | 58.9% [8.25 µM] | 71% [8.25 µM] | 85.2% [8.25 µM] | 90% [8.25 µM] | 58.7% [8.25 µM] | 79.3% [8.25 µM] | 102% [8.25 µM] | 75.6% [8.25 µM] | 69.9% [8.25 µM] | 86.3% [8.25 µM]
11 | Cc1ccc2sc3c(NCCCN)nc4ccccc4c3c(=O)c2c1 | 15.4% | -37.7% (active) | 104% | -14.6% (active) | 71.4% | 65.1% | 88% | 58% | 101% | 15%
12 | CC1=NN(c2ccc(S(=O)(=O)O)cc2)C(=O)C1N=Nc1ccc(-c2ccc(N=Nc3ccc(OS(=O)(=O)c4ccc(C)cc4)cc3)c(S(=O)(=O)O)c2)cc1 (stereo not given) | 107% | 94.4% | 108% | 97.1% | 61.7% | 100% | 77.5% | 85.1% | 104% | 103%
13 | CN(C(=O)NCc1cccc(F)c1Cl)[C@H](COC(=O)Nc1cc2ccccc2cn1)CC(O)CO (stereo not given in full) | 94.4% | 91.5% | 100% | 46.8% | 84.8% | 49.8% | 69.7% | 37% | 102% | 98.8%
14 | CCCCOc1ccc(/C=N/NC(N)=S)cc1 | 95.6% | 65% | 90.2% | 55.7% | 85.7% | 88.7% | 96.9% | 78.9% | 78.4% | 78%
15 | NCCCNc1nc2ccccc2c2c(=O)c3cccc(F)c3sc12 | 12.6% | -28.2% (active) | 80% | 6.07% (active) | 52.4% | 45.9% | 72.8% | 44.2% | 93.5% | 10%
16 | CC(=O)OC[C@H]1OC(Sc2sc(C(=O)c3ccc(Br)cc3)c(N)c2-c2nc3ccccc3s2)[C@H](OC(C)=O)[C@@H](OC(C)=O)[C@H]1OC(C)=O (stereo not given in full) | 110% | 92.2% | 98.1% | 80.6% | 115% | 93% | 97.1% | 95.2% | 104% | 96.1%
17 | COc1cccc2c(=O)c3c(sc12)c(NCCCN)nc1ccccc13 | 33.1% | -7.71% (active) | 90.9% | 10.3% | 61% | 61.4% | 72.8% | 56.1% | 94.1% | 33.9%
18 | CCN1C(=O)N(CC)C2Nn3c(s/c(=C\c4ccc([N+](=O)[O-])cc4)c3=O)=NC21 (stereo not given) | 91.8% | 29.4% | 70.3% | 47.8% | 103% | 90% | 93.9% | 94.3% | 43.4% | 48%
19 | CC1=C([Se]CC(OC(=O)[C@@H](CSSC(C)(C)C)NC(=O)OC(C)(C)C)C(=O)NC(C)(C)C)C(=O)c2ccccc2C1=O (stereo not given in full) | -98.7% (active) | 31.9% | -65.8% (active) | -42.2% (active) | -67.3% (active) | -96.6% (active) | -42.2% (active) | -100% (active) | -60% (active) | -84.8% (active)
20 | CN(C)CCNc1nc2ccccc2c2c(=O)c3cc(F)ccc3sc12 | 28.1% | -36.5% (active) | 81.9% | 6.88% (active) | 40% | 45.6% | 71.7% | 45.3% | 91.9% | -77.9% (active)
21 | BrCCCc1n(Cc2ccc3ccccc3c2)c2ccccc2[n+]1Cc1ccc2ccccc2c1 | -62.4% (active) | -13% (active) | -73.2% (active) | -60.8% (active) | -77.6% (active) | -75.4% (active) | -91.1% (active) | -74.9% (active) | -55.7% (active) | -60.4% (active)
22 | S=c1nc(-c2ccccc2)oc(=NC2CCCCC2)n1C1CCCCC1 | 13.4% | -42.6% (active) | 94.9% | 81.8% | 81.5% | 34.1% | 2.95% (active) | 65.2% | 95% | 84.8%
23 | COc1c(N2CC3CCCN(C(C)=O)C3C2)c(F)cc2c(=O)c(C(=O)N[C@H]3C(O)[C@@H](O)C(CO)O[C@H]3O)cn(C3CC3)c12 (stereo not given in full) | 112% | 103% | 117% | 103% | 128% | 92.3% | 103% | 103% | 103% | 110%
24 | CCc1ccccc1-n1c(N)c(C#N)c(-c2ccc(Cl)cc2)c(C#N)c1=O | 110% | 114% | 173% | 94.8% | 113% | 104% | 99.3% | 103% | 125% | 104%
25 | Cc1ccc2nc(NC(=O)CSc3nc(Cl)c(C#N)c(-c4ccccc4)n3)sc2c1 | 113% | 99.7% | 104% | 111% | 114% | 111% | 101% | 102% | 101% | 97.9%
26 | CCN(CC)CCCNc1nc2ccccc2c2c(=O)c3cc(Cl)ccc3sc12 | 54.4% | -44.2% (active) | 84.6% | -9.32% (active) | 76% | 55.6% | 104% | 58.3% | 102% | 1.36% (active)
27 | O=c1[nH]c2c(ccc3cnccc32)c2c1CCC2 | -9.29% (active) | 14.6% | -59.2% (active) | 2.78% (active) | -53.8% (active) | -17.7% (active) | -47.2% (active) | -59.7% (active) | 6.08% (active) | -77% (active)

From PubChem BioAssay (NCI)
